# Source: PubChem BioAssay (NCATS)
# Records with an inconclusive call do not appear. Entries that show only a call come without a potency. A number with no mark means an inactive call. Calls of active or inactive are those of the source. Calls come from the whole dose curve; as a rule, active = well fitted cell-killing curve with a large enough effect; inconclusive = small, poorly fitted or top-dose-only effect, or effect the other way; inactive = flat fitted curve, though single readings scatter.
# Test system: PA-1
# Experiment: Primary qHTS to identify gynecologic anti-cancer compounds using libraries of approved drugs and bioactive compounds (AID 1345084); note: nearly all actives have a fitted effect of over 55% in size
# Conditions: Gynecologic cancer cell panel viability, ATPlite luminescence, 48 h; series mostly up to 57.5 µM
# How it was run: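 Cell viability after 48 h drug treatment, ATPlite luminescence readout; five doses.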
Compound,Potency,"activity change, negative = cytotoxicity"
CC(C)=CCC/C(C)=C/CO[C@@H]1O[C@H](CO[C@@H]2OC[C@](O)(CO)[C@H]2O)[C@@H](O)[C@H](O)[C@H]1O,inactive,–
C[C@]1(OC(=O)/C=C/c2ccc(O)cc2)C[C@@H](O)[C@]2(O)C=CO[C@@H](O[C@@H]3O[C@H](CO)[C@@H](O)[C@H](O)[C@H]3O)C12 (some centres undefined),inactive,–
CC[C@H]1OC(=O)[C@H](C)C(=O)[C@H](C)[C@@H](OC2O[C@H](C)C[C@H](N(C)C)[C@H]2O)[C@@H](C)C[C@@H](C)C(=O)/C=C/[C@]1(C)O (some centres undefined),inactive,–
CC1(C)[C@@H]2CC=C(CO[C@@H]3O[C@H](CO[C@@H]4OC[C@H](O)[C@H](O)[C@H]4O)[C@@H](O)[C@H](O)[C@H]3O)[C@H]1C2,inactive,–
COc1cc(O)cc(C)c1C(=O)O[C@H]1[C@@H](O)[C@@H](n2ccc(=O)[nH]c2=O)O[C@@H]1CO,inactive,–
CCC1OC(=O)C(C)CC(C)C(=O)/C(C)=C/C(C)C(=O)/C=C/C1(C)O (centres undefined),inactive,–
CC(C)CC(=O)O[C@@H]1O[C@H](CO)[C@@H](O[C@H]2O[C@H](C)[C@@H](N[C@H]3C=C(CO)[C@@H](O[C@H]4O[C@H](CO)[C@@H](O[C@H]5O[C@H](CO)[C@@H](O[C@H]6O[C@H](CO)[C@@H](O)[C@H](O)[C@H]6O)[C@H](O)[C@H]5O)[C@H](O)[C@H]4O)[C@H](O)[C@H]3O)[C@H](O)[C@H]2O)[C@H](O)[C@H]1O,–,-1.75% [at 11.6 µM]
CC1=CCC[C@@H]2[C@@](C)(CCc3ccoc3)[C@H](C(=O)O)CC[C@@]12C,inactive,–
CCN(CCN(C)C)C(=O)CNCc1cc(C(N)=O)ccn1,inactive,–
O=C(NCC(=O)N1CCCC1)Nc1ccc2ccccc2c1,inactive,–
NCCCCN(Cc1nc2ccccc2[nH]1)[C@H]1CCCc2cccnc21,inactive,–
C[C@@H]1O[C@@H](O[C@@H]2[C@@H](O)[C@H](O[C@H]3[C@H](O[C@H]4CC[C@@]5(C)C(CC[C@]6(C)C5CC=C5[C@@H]7CC(C)(C)CC[C@]7(C(=O)O[C@@H]7O[C@H](CO)[C@@H](O)[C@H](O)[C@H]7O)CC[C@]56C)C4(C)C)O[C@H](C(=O)O)[C@@H](O)[C@@H]3O)OC[C@H]2O)[C@H](O)[C@H](O)[C@H]1O (some centres undefined),–,4.95% [at 11.6 µM]
O=C(O)C[C@H]1CCC(=O)[C@@H]1C/C=C\CCO,inactive,–
CC(/C=C/C=C(\C)C(=O)O[C@@H]1O[C@H](CO[C@@H]2O[C@H](CO)[C@@H](O)[C@H](O)[C@H]2O)[C@@H](O)[C@H](O)[C@H]1O)=C\C=C\C=C(C)\C=C\C=C(/C)C(=O)O[C@@H]1C[C@](O)(C(=O)O)C[C@@H](O)[C@H]1OC(=O)/C=C/c1ccc(O)c(O)c1,–,-12.7% [at 11.6 µM]
COc1cc(CC2COC(c3ccc(OC4OC(CO)C(O)C(O)C4O)c(OC)c3)C2CO)ccc1O (centres undefined),inactive,–
CCC(C)/C=C(C)/C=C/C1=CC2=C(Cl)C(=O)C(C)(O)C(=O)C2(O)C(OC)O1 (centres undefined),inactive,–
C=C1C[C@H](O)[C@@H](O)[C@@]2(C)C1[C@@H](O)[C@H]1OC(=O)C3[C@@H](C)[C@@H](O)[C@H](O)C2[C@]31C (some centres undefined),inactive,–
COc1ccc(/C=C/C(N)=O)cc1OC,inactive,–
CC(=O)/C=C/[C@H]1[C@](C)(O)[C@@H](O)[C@H](O)C2C(C)(C)CCC[C@@]21C (some centres undefined),inactive,–
CC(=O)OC/C(=C/C(=O)O)CC[C@@H]1C(C)=CC(=O)[C@@H]2C(C)(C)CCC[C@@]12C,inactive,–

Compound,Potency,"activity change, negative = cytotoxicity"
CC1=CCC[C@@H]2[C@](CCc3ccoc3)(C(=O)O)[C@H](C)CC[C@@]12C,inactive,–
CC(=O)c1ccc(O[C@@H]2O[C@H](CO[C@@H]3OC[C@@H](O)[C@H](O)[C@H]3O)[C@@H](O)[C@H](O)[C@H]2O)cc1,inactive,–
C=C(C)C(O)COc1ccc(CC(=O)O)cc1 (centres undefined),inactive,–
N#Cc1cccc(-c2c[nH]c3ncnc(N4CCOCC4)c23)c1,inactive,–
On1ncc(C2CCNCC2)c1-c1cccc(-c2ccccc2)c1,inactive,–
COCC1OC(OC(C)(C)C2CCC3(C)C=C(C4CCC5C4(C)CC(O)C4OC(C(C)(C)O)CCC45C)CCC3O2)C(NC(C)=O)C(O)C1O (centres undefined),inactive,–
CC1CC(=O)C2C(O)(C1)CC(O)C13OC1c1c(O)cccc1C(=O)C23O (centres undefined),inactive,–
Cc1cccc(NC(=O)CN2CCC(c3ccccn3)CC2)c1,inactive,–
C[C@@H]1O[C@@H](OC(=O)Cc2ccccc2)[C@H](O)[C@H](O)[C@H]1O,inactive,–
CC(C)c1ccc2c(c1)CCC1[C@](C)(C(=O)O)CCC[C@]21C (some centres undefined),inactive,–
O=C(O)c1ccc(NC(=O)[C@H](CC2CCCC2)n2cnc(C(F)(F)F)c2)nc1,inactive,–
C/C(=C/CO)CC[C@H]1[C@]2(C)C[C@H](O)CC(C)(C)[C@H]2CC[C@]1(C)O,inactive,–
O=C(OC[C@H]1O[C@H](O[C@]2(CO)O[C@H](CO)[C@@H](O)[C@@H]2O)[C@H](O)[C@@H](O)[C@@H]1O)c1ccc(O)cc1,inactive,–
CC(C)C1CCC(C(=O)N[C@@H](Cc2ccccc2)C(=O)O)CC1 (some centres undefined),inactive,–
C[C@@H]1O[C@@H](OC[C@H]2O[C@@H](OCc3ccccc3)[C@H](O)[C@@H](O)[C@@H]2O)[C@H](O)[C@H](O)[C@H]1O,inactive,–
CCC[C@H](N[C@@H](C)C(=O)N1[C@H](C(=O)O)C[C@@H]2CCCC[C@@H]21)C(=O)O,inactive,–
C=C1C[C@]23C[C@H]1CC[C@H]2[C@]1(C)CC[C@H](O)[C@@](C)(C(=O)O)[C@H]1[C@@H]3C(=O)O,inactive,–
COC(=O)[C@H](O)[C@H]1C(C)(C)[C@H](OC(C)=O)[C@@]2(O)C(=O)[C@]1(C)C1CC[C@]3(C)C(CC(=O)O[C@H]3c3ccoc3)[C@]13O[C@@H]32 (some centres undefined),inactive,–
COC(=O)C1(C)CCCC2(C)c3ccc(C(C)C)cc3C(O)C(O)C12 (centres undefined),inactive,–
